TRPM1 prom inh = inhibitors of MITF-dependent TRPM1 promoter reporter, primary screen, cell-based, SK-MEL-5, single point, luciferase; SK-MEL-5 TRPM1 promoter luciferase, 24 h; inhibition, % at 12.5 µM; 330,000 tested, 0.83% active;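 active means mean inhibition across replicates of 60% or more, whatever share of single replicates reaches that level; inconclusive means some that reach 60%, reason not given; inactive means mean inhibition across replicates below 60%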
NSD2 inh = NSD2 histone methyltransferase inhibitors, primary screen, biochemical, AlphaScreen, single concentration, set 2; Histone-lysine N-methyltransferase NSD2 (Homo sapiens), O96028; NSD2 peptide methylation, 120 min; inhibition, % at 12.5 µM; 310,000 tested, 0.54% active; in the data active means inhibition above about 50%
Target sequence (O96028 whole entry, looked up): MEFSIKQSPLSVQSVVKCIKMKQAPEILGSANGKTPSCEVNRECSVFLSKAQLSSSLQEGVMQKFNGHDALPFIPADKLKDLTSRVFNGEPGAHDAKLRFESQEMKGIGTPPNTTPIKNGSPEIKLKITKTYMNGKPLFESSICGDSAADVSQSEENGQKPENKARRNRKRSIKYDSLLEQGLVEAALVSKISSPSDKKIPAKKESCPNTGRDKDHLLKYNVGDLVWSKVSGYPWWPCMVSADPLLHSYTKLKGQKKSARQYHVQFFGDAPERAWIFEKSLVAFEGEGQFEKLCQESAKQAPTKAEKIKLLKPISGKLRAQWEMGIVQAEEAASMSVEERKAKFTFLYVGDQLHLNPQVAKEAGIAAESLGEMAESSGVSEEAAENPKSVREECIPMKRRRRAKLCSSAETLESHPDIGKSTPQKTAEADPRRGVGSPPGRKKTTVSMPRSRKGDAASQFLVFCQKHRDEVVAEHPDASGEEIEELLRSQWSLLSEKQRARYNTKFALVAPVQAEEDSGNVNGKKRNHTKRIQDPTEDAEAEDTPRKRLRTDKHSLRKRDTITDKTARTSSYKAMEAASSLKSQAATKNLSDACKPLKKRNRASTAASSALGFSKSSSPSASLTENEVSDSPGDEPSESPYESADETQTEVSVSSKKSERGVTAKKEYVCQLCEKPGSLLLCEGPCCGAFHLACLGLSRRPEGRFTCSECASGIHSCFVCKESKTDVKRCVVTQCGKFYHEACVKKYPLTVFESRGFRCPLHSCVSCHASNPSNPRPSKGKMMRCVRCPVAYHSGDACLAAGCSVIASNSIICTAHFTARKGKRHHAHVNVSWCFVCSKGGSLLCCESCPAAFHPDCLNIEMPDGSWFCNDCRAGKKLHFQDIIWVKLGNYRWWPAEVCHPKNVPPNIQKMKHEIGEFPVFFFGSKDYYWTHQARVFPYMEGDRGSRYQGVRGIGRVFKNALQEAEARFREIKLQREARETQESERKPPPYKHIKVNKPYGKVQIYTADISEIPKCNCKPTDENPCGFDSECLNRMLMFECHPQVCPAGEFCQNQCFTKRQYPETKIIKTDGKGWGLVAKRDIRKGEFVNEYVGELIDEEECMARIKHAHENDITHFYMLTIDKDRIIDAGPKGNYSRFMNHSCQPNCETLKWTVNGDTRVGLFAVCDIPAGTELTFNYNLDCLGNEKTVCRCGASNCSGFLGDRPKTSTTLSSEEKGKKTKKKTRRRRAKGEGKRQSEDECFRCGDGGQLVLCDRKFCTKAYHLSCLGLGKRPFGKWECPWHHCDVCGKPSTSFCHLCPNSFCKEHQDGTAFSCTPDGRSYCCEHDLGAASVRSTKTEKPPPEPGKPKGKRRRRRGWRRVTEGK
Wnt bcat act = Wnt/beta-catenin pathway activators, primary screen, cell-based, plate reader, single point. 300,000 tested, 1.2% active. Wnt/beta-catenin reporter cell assay, activator. activation, % at 9.35 µM; in the data active means activation above about 30%, passing the limit was not always enough; inconclusive means no clear call, values can overlap the other calls;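 further: 0% = neutral control wells and 100% = positive control wells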
MITF TRPM1 HTS = activators of MITF-driven TRPM1 promoter reporter, primary screen, cell-based, SK-MEL-5, luciferase, single point; SK-MEL-5 TRPM1-promoter luciferase, 24 h; % of positive control, neutral wells = 0; activation, % at 12.5 µM; 300,000 tested, 0.75% active;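 active means mean activation of at least 80% with every replicate also reaching 80%; inconclusive means mean reaches 80% but some replicate falls short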;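 further: 0% = neutral control wells and 100% = parthenolide positive control wells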
N-glyco inh = increase of ERlucT glycosylation luciferase signal, primary screen, N-linked glycosylation inhibitor project, D54 ERlucT cells, luminescence, set 2. AID 588692, 2011. D54 ERlucT glycosylation luciferase reporter, 24 h; percent of 100 nM tunicamycin response. 360,000 tested, 0.23% active. reporter increase, % at 12.5 µM;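 active means mean luciferase reporter signal, scaled so untreated is 0 and the glycosylation-blocking control 100, at or above a set limit in every replicate; inconclusive means mean reaches the limit but not every replicate does; inactive means mean below the limit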;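 further: luciferase carries N-glycosylation sites so blocking glycosylation raises the light; 0% = median of neutral control wells and 100% = median of 100 nM tunicamycin wells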
PfHsp90 yeast 2 = growth inhibition of PfHsp90-expressing yeast, primary screen, antimalarial PfHsp90 inhibitor project, S. cerevisiae, BacTiter-Glo luminescence, single point, set 2. 310,000 tested, 0.32% active. BacTiter-Glo ATP, 48 h; yeast lacking PDR1 and PDR3 efflux regulators. inhibition, % at 9.4 µM. AID 504621, 2011;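 active means every replicate shows inhibition above about 80%, whatever the replicate mean, limit read from the data; inconclusive means mean inhibition reaches the set limit but some replicate falls short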;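 further: 0% = DMSO neutral controls and 100% = 20 µM radicicol positive controls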
Active calls of the source: *; ? = inconclusive; / = not tested or not shown. Most compounds without a hit are left out; they make up all but 2.9% or so of the library.

SMILES	TRPM1 prom inh	NSD2 inh	Wnt bcat act	MITF TRPM1 HTS	N-glyco inh	PfHsp90 yeast 2
COC(=O)c1cnn(-c2nc(OC)cc(OC)n2)c1C	-12	-1	1	9	4	19
Cc1ccsc1/C=N/NC(=O)CNC(=O)c1cccc([N+](=O)[O-])c1C	-11	-4	-3	13	3	-15
O=C(/C=C(\Nc1cccc(Cl)c1F)c1ccccc1)c1ccccc1	/	1	47*	/	/	/
Cc1ccc(-c2cnc3cc(C)nn3c2)cc1	2	-1	6	2	-16	/
NC(=O)CC(NC(=O)c1ccc(Br)cc1)c1ccc(N2CCCCCCC2)c([N+](=O)[O-])c1 (stereo unspecified)	-34	/	-8	40	43*	-2
Cc1cc2c(nc1C)CCCN2Cc1ccccc1C(F)(F)F	/	/	2	/	/	/
COc1ccc(CNC(=O)c2ccc(C(C)C)cc2)cc1	-101	-3	14	104*	-5	/
O=C(Cn1ncc(Cl)c(Cl)c1=O)c1ccc(Cl)cc1	80*	-3	/	-81	11	-20
O=C(Nc1nc2ccccc2s1)c1ccc(F)cc1	-31	0	47*	29	-12	-7
Cc1ccc(NC(=O)Cn2ncc(Cl)c(Cl)c2=O)cc1S(=O)(=O)N1CCCCC1	97*	1	-4	-96	12	-1
COC(=O)NNC(=O)c1ccccc1OC	5	-3	4	-5	0	-6
O=c1[nH]c2ccccc2nc1/C=C(\O)c1cccs1	-28	-1	37*	35	10	-1
Clc1ccc(C2=Nn3c(nnc3-c3n[nH]c4c3CCC4)SC2)cc1	28	9	/	-29	37*	-14
COc1cc(OC)c(OC)cc1CNC(=O)c1ccc(COc2ccccc2)cc1	0	-3	-5	0	-2	-1
Cn1cnc2cc(NC(=O)c3cccs3)ccc21	-92	-8	13	93*	0	-8
COC(=O)c1ccc2nc(NC(=O)C(C)C)sc2c1	-49	-1	-6	43	-6	13
COc1ccc(N2C(=O)c3n[nH]c(C)c3C2c2cccc(C(F)(F)F)c2)cc1 (stereo unspecified)	/	0	2	/	/	/
COc1cc(OC)c(C(=O)C=Cc2ccc(OC)c(OC)c2)c(OC)c1	21	2	-3	-22	-4	/
COc1ccc(-n2nnnc2SC(C)C(=O)NC2CCCC2)cc1 (stereo unspecified)	1	-1	-2	2	-1	-11
Cn1nccc1C(=O)N/N=C/c1c(O)ccc2ccccc12	72*	-7	3	-70	-9	-12
COc1ccc(C(=O)O/N=C(\N)c2ccccc2)cc1OC	-61	-2	56*	49	1	-7
CC(=O)N1CCN(c2ccc(N3CCN(C(C)=O)[C@H](C)C3)c(C)c2)[C@@H](C)C1	/	/	-2	/	/	/
S=c1[nH]c2ccc3ccccc3c2[nH]1	-4	-3	-2	2	-1	-1
O=C(Nc1ccc(Cl)cc1)OC[C@@H]1CSCCS(=O)(=O)N1	/	/	1	/	/	/
Cc1ccc(NC(=O)Cc2ccc(OC(F)F)cc2)c(S(=O)(=O)N2CCOCC2)c1	/	-1	/	/	/	/
SMILES	TRPM1 prom inh	NSD2 inh	Wnt bcat act	MITF TRPM1 HTS	N-glyco inh	PfHsp90 yeast 2
O=C(CNc1ccccc1)N/N=C/c1ccc([N+](=O)[O-])o1	56	1	/	-53	11	/
CC(C)n1cnc2c(N(C)c3ccccc3)nc(N(CCN(C)C)Cc3ccccc3)nc21	-14	/	-1	16	9	27
CCN1CCN(c2nnc(-c3ccccc3)c3ccccc23)CC1	2	26	0	-3	-7	-15
COc1cc(NC(=O)CSc2nnnn2Cc2ccccc2)cc(OC)c1	3	-2	-3	1	0	-3
COc1ccc(CCNC(=O)CC(C)(C)CC2=NS(=O)(=O)c3ccccc3N2)cc1OC	9	0	0	-11	4	-18
COc1cc(C)ccc1OCc1cc(C(=O)NC(C)Cn2cncn2)no1 (stereo unspecified)	-119	-3	19	123*	-2	-4
CC1CCc2c(sc3ncnc(SC(C)C(=O)NCC4CCCO4)c23)C1 (stereo unspecified)	-4	0	-2	6	0	-2
O=C(Nc1ccc(N2CCOCC2)cc1N1CCOCC1)c1ccccc1	1	0	-1	4	2	13
Cc1c(C2Nc3ccccc3C2C)[nH]c2ccccc12 (stereo unspecified)	/	13	-7	/	/	/
COc1ccc2[nH]cc(/C=C/C(=O)c3ccccc3)c2c1	-85	6	39*	?	-6	21
COC(=O)c1ccc(C(=O)N=c2sccn2C)cc1	/	1	-2	83*	0	-23
Nc1ccccc1C#CC(=O)c1ccccc1	93*	/	-11	-92	-19	114*
COc1ccc(CCn2c(C(C)C)nc3oc4ccccc4c(=O)c3c2=O)cc1	3	1	0	1	-2	4
Cc1[nH]c2ccccc2c1C(=O)COC(=O)c1ccccc1O	-109	-1	-1	111*	-2	-13
COc1ccc(C(=O)/C(C#N)=N/Nc2ccc([N+](=O)[O-])cc2)cc1	72*	33	-7	-70	8	-9
CN(Cc1ccc(F)cc1)C(=O)c1ccc(NC(=O)CC2SC(N3CCCC3)=NC2=O)cc1 (stereo unspecified)	-3	0	-4	1	2	-13
CCCCCc1cc(=O)oc2c(C(CCN3CCCC3)c3cc(OC)c(OC)c(OC)c3)c(OC)cc(OC)c12 (stereo unspecified)	95*	/	-11	-94	-7	10
CCN1C(=O)CC(N2CCC(C(=O)OC)CC2)C1=O (stereo unspecified)	0	0	-3	4	0	-12
O=C(Nc1nc2ccccc2s1)NC1CCCCC1	-83	0	42*	86*	-10	-3
CCCN(CC(=O)Nc1ccccc1C)C(=O)CCCOc1ccc(Br)cc1	8	-1	1	-6	-1	28
O=C(NN=Cc1c(O)ccc2ccccc12)c1ccncc1	75*	2	-2	/	-6	-17
O=C(CSc1nnc(-c2cccs2)o1)Nc1cc(Cl)cc(Cl)c1	/	-1	/	/	/	/
COc1ccc(-c2csc(Nc3ccc(S(=O)(=O)Nc4cc(OC)nc(OC)n4)cc3)n2)cc1	-12	/	/	10	1	3
C=C1CC2(CC(c3ccccc3)OC(c3ccccc3)C2)OC1=O (stereo unspecified)	107*	0	-10	/	-8	12
